Laboratory results: PubChem BioAssay
Calls of active or inactive are those of the source.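 The calls were made as follows, unless noted: active = compounds killing one labelled cell type while sparing the other, by normalised counts and ratio limits, not self-fluorescent; inactive = the rest.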

Legend:
[1] = target: 6-phosphogluconate dehydrogenase, decarboxylating (Homo sapiens) (UniProt P52209); assay: inhibition of human phosphogluconate dehydrogenase – biochemical, recombinant enzyme, NADPH absorbance, primary screen (AID 1159550;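 active = at least 20% inhibition of 6-phosphogluconate dehydrogenase activity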); conditions: recombinant 6PGD, NADPH absorbance 341 nm; at 10 µM; stronger effect = higher value
6-phosphogluconate dehydrogenase, decarboxylating (Homo sapiens), sequence (P52209 whole entry, looked up): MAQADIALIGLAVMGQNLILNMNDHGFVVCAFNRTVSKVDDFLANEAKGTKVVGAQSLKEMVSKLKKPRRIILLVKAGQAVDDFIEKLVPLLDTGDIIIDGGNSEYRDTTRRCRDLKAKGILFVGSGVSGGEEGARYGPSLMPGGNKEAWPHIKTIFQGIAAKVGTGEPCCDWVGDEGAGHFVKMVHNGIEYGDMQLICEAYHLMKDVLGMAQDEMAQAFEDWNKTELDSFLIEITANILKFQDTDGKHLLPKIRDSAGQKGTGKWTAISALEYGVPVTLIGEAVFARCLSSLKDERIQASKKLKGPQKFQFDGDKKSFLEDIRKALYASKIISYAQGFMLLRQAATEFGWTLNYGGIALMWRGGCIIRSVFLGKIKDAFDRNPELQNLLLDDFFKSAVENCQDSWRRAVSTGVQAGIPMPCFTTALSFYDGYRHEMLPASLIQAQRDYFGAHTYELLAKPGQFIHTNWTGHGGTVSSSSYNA

[2] = EMT-state selective cytotoxicity in co-culture – imaging, PC-3E GFP, TEM4-18 mCherry, primary screen (AID 1345086); conditions: PC-3E GFP / TEM4-18 mCherry co-culture, imaging cell counts, at 1 µM; for red/green cell ratio (normalised): actives lie on both sides, counts scaled to control wells, 1 = unselective;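 as to all read-outs here: cells exposed to compound for 72 h before imaging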;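 as to red/green cell ratio (normalised): normalised mesenchymal count divided by normalised epithelial count so high means epithelial killing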
[3] = target: Mitogen-activated protein kinase 7 (Homo sapiens) (UniProt Q13164); assay: Gal4-ERK5 driven luciferase induction – cell-based, HTS, primary screen (AID 1508626;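 active = luciferase signal above three times the same-plate solvent-only control wells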;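 also: luciferase driven by Gal4-ERK5 fusion binding five Gal4 sites before minimal TATA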); conditions: HeLa Gal4-ERK5 transactivation, 18 h, at 5 µM, stronger effect = higher value
Mitogen-activated protein kinase 7 (Homo sapiens), sequence (Q13164 whole entry, looked up, the tested form may be a part): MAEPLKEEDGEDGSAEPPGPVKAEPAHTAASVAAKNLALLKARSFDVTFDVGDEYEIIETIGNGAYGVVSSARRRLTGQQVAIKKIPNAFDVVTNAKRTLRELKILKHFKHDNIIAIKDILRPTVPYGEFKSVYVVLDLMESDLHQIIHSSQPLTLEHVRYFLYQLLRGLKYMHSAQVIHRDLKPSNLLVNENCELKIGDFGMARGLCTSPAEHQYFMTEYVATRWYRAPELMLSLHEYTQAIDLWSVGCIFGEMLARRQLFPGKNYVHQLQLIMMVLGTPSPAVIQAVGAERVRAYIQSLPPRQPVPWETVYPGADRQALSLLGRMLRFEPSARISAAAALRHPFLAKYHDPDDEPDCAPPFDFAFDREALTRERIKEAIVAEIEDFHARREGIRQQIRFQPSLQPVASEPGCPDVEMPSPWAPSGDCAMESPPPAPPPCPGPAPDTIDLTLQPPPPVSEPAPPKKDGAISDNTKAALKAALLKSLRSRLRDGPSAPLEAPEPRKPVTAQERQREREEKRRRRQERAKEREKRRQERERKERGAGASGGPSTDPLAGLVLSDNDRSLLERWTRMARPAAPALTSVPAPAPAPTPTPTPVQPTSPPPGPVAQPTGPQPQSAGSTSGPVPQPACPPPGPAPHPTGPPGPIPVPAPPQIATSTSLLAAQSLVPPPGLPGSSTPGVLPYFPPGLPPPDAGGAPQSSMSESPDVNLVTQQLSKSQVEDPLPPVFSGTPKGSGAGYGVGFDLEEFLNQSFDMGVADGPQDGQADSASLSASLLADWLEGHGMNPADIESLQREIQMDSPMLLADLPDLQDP

[4] = measured here: epithelial PC-3E GFP cell survival
[5] = measured here: mesenchymal TEM4-18 mCherry cell survival

Structure (SMILES) | inhibition [1] | red/green cell ratio (normalised) [2] | normalised cell number [2, 4] | normalised cell number [2, 5] | luciferase signal [3]
C=CCCCCCCCCCCCC(O)CC(O)COC(C)=O (stereo not given) (tested in a mixture with another compound) | 4.12% (inactive) | 0.92 (inactive) | 1 | 0.92 | 36 AU (inactive)
CC(=O)O[C@H]1C[C@@H](OC(C)=O)C(C)(C)C2CC(=O)[C@]3(C)C(CC[C@@]4(C)[C@H](c5ccoc5)OC(=O)[C@H]5O[C@]543)[C@]21C (stereo not given in full) | 6.24% (inactive) | 0.93 (inactive) | 0.94 | 0.87 | 16 AU (inactive)
CCC(C)C(NC)C(=O)O (stereo not given) | -6.91% (inactive) | 1.02 (inactive) | 1.08 | 1.11 | 68 AU (inactive)
CCC(C(=O)O)c1ccccc1 (stereo not given) | -10% (inactive) | 1.07 (inactive) | 1.08 | 1.15 | 76 AU (inactive)
COC1=CC(=O)C(C(=O)c2ccccc2)=CC1=O | -0.278% (inactive) | 1.01 (inactive) | 1.01 | 1.03 | 72 AU (inactive)
COc1ccc2c(c1)OC/C(=C\c1ccc(OC)c(O)c1)C2=O | -46% (inactive) | 0.99 (inactive) | 0.74 | 0.74 | 88 AU (inactive)
c1ccc2c(c1)CN1CCCC1=N2 | -1.15% (inactive) | 1.13 (inactive) | 0.94 | 1.06 | 52 AU (inactive)
COc1ccc2c(c1)OCc1c-2oc2cc(OC)ccc12 | 2.98% (inactive) | 0.82 (inactive) | 1.14 | 0.93 | 96 AU (inactive)
CC(=O)O[C@H]1CCC2(C)C3=C(CCC2C1(C)C)[C@]1(C)CCC(C(C)CCC=C(C)C)[C@@]1(C)CC3 (stereo not given in full) | 12.8% (inactive) | 0.97 (inactive) | 0.86 | 0.83 | 52 AU (inactive)
COc1ccc(-c2cc(=O)c3c(OC(C)=O)cc(OC(C)=O)cc3o2)cc1 | -1.6% (inactive) | 0.89 (inactive) | 1.06 | 0.95 | 60 AU (inactive)
COc1c(-c2coc3cc4c(cc3c2=O)CC(O)C(C)(C)O4)ccc2c1C=CC(C)(C)O2 (stereo not given) | -4.11% (inactive) | 0.82 (inactive) | 1.08 | 0.88 | 24 AU (inactive)
N[C@@H](C(=O)O)[C@@H](O)[C@H](O)[C@H](O)CO | 9.87% (inactive) | 1.16 (inactive) | 1.02 | 1.18 | 108 AU (inactive)
C=C1C(=O)O[C@@H]2C[C@@]3(C)CCC[C@H](C)C3=C[C@H]12 | 8.8% (inactive) | 1.12 (inactive) | 0.81 | 0.9 | 84 AU (inactive)
O=c1c(O)c(-c2ccccc2)oc2ccccc12 | 1.99% (inactive) | 0.97 (inactive) | 1.03 | 1 | 24 AU (inactive)
S=c1[nH]c2ccccc2s1 | -1.67% (inactive) | 0.97 (inactive) | 1.13 | 1.09 | 48 AU (inactive)
CC(C)=CC1C(C(=O)O)C1(C)C (stereo not given) | -0.837% (inactive) | 1.07 (inactive) | 0.96 | 1.03 | 44 AU (inactive)
O=C(Nc1ccccc1)Nc1ccccc1 | 0.726% (inactive) | 0.79 (inactive) | 1.16 | 0.91 | 108 AU (inactive)
COc1cccc(O)c1O | -0.395% (inactive) | 0.97 (inactive) | 0.99 | 0.96 | 52 AU (inactive)
Cc1ccc2c(c1)CC[C@H]1CC(=O)CC[C@]21C | -2.97% (inactive) | 1.02 (inactive) | 1.12 | 1.14 | 16 AU (inactive)
Cc1cc(=O)oc2cc(O)c(O)cc12 | 8.55% (inactive) | 0.79 (inactive) | 1.15 | 0.91 | 60 AU (inactive)
COc1cc(/C=C/C(=O)O)cc(OC)c1OC | -1.71% (inactive) | 0.99 (inactive) | 1.06 | 1.04 | 52 AU (inactive)
CC1(C)CC2C1CCC1(C)OC2(C)CCC1O (stereo not given) | 12.8% (inactive) | 1.07 (inactive) | 0.96 | 1.03 | 100 AU (inactive)
CCCCCc1c2c(cc(O)c1C(=O)O)OC(=O)c1c(cc(OC)cc1C(=O)CCCC)O2 | 4.81% (inactive) | 0.98 (inactive) | 1.07 | 1.05 | 48 AU (inactive)
Cc1cc(O)c(C=O)c(O)c1C(=O)O | 15% (inactive) | 0.84 (inactive) | 1.14 | 0.95 | 120 AU (inactive)
NCCC(=O)N[C@@H](Cc1cnc[nH]1)C(=O)O | -1.18% (inactive) | 1.1 (inactive) | 0.93 | 1.03 | 100 AU (inactive)
Oc1ccc([C@H]2Oc3cc(O)cc(O)c3C[C@H]2O)cc1 | 2.29% (inactive) | 0.95 (inactive) | 0.99 | 0.94 | 140 AU (inactive)
COC1(C)CCC2OC2(C)CCC2C1CC2(C)C (stereo not given) | 10.7% (inactive) | 1.21 (inactive) | 0.76 | 0.91 | 80 AU (inactive)
CCc1ccc2c(O)c3c(cc2c1C(=O)OC)C(=O)c1c(O)ccc(O)c1C3=O | -5.67% (inactive) | 0.83 (inactive) | 1.11 | 0.92 | 44 AU (inactive)
C=C[C@@](C)(O)CCC1C(=C)CCC2[C@@](C)(CO)CCC[C@]12C (stereo not given in full) | 4.45% (inactive) | 0.89 (inactive) | 1.15 | 1.03 | 36 AU (inactive)
COc1ccc(C(=O)O)c(O)c1OC | 17.2% (inactive) | 1.11 (inactive) | 1.01 | 1.12 | 56 AU (inactive)
